Measured values taken from PubChem BioAssay (EPA / NIEHS).
Records with an inconclusive call do not appear. Activity calls are given as the source filed them. How the source made its calls, unless noted: active means hit-call score of the fitted dose curve at least 0.9, where 1 is the maximum; inactive means score below 0.9.

What was measured:
[1] = target: human Retinoid X Receptor beta (RXRb), RXRB (gene 6257) (UniProt P28702); assay: ATG_RXRb_TRANS: Attagene TRANS-FACTORIAL HepG2 Assay for human Retinoid X Receptor beta (RXRb) (AID 2283013; active means hit-call score of the fitted dose curve at least 0.9, where 1 is the maximum)
Sequence of human Retinoid X Receptor beta (RXRb), RXRB (gene 6257) (P28702 whole entry, looked up, the tested form may be a part): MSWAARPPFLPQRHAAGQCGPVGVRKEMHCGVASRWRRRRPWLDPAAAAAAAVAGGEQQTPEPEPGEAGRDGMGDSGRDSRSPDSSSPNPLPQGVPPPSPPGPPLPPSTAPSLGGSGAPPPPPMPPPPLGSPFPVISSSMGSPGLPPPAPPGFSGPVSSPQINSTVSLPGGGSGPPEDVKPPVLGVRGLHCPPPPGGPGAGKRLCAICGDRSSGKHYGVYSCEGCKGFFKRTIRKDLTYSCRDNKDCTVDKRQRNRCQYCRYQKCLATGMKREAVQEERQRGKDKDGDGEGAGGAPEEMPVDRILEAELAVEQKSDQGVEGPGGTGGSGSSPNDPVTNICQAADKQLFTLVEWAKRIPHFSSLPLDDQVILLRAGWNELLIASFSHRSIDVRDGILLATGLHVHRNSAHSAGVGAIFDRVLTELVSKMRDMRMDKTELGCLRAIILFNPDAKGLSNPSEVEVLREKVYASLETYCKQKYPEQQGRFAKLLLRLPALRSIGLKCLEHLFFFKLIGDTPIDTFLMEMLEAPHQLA
How it was run: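 HepG2 cells were transiently transfected with multiplexed GAL4-UAS reporters and a chimeric RXRb-Gal4 construct, then exposed for 24 h. Reporter mRNA was quantified by RT-PCR, FAM labeling, HpaI digestion and capillary electrophoresis; gain of signal was scored against DMSO.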

[2] = target: human Vitamin D Receptor (VDR), VDR (gene 7421) (UniProt P11473); assay: ATG_VDR_TRANS: Attagene TRANS-FACTORIAL HepG2 Assay for human Vitamin D Receptor (VDR) (AID 2283022; active means hit-call score of the fitted dose curve at least 0.9, where 1 is the maximum)
Sequence of human Vitamin D Receptor (VDR), VDR (gene 7421) (P11473 whole entry, looked up, the tested form may be a part): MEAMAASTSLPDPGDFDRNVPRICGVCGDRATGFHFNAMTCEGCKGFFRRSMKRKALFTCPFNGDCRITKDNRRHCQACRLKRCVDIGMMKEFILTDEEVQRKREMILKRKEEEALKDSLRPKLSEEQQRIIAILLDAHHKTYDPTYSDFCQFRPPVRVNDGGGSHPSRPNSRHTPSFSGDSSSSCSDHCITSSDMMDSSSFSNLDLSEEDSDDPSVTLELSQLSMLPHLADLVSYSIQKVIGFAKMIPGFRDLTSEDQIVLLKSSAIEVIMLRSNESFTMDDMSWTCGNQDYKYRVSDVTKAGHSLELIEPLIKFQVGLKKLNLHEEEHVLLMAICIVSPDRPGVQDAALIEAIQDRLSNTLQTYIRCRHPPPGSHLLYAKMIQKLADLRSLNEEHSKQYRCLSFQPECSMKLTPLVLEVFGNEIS
How it was run: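 Transactivation by an exogenous VDR-Gal4 chimera in transiently transfected HepG2 cells was measured as reporter transcript level 24 hours after chemical treatment. RT-PCR products were analysed by capillary electrophoresis and fitted in the positive direction relative to DMSO.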

[3] = target: human Thyroid Receptor alpha (THRa1), THRA (gene 7067) (UniProt P10827); assay: ATG_THRa1_TRANS: Attagene TRANS-FACTORIAL HepG2 Assay for human Thyroid Receptor alpha (THRa1) (AID 2283014; active means hit-call score of the fitted dose curve at least 0.9, where 1 is the maximum)
Sequence of human Thyroid Receptor alpha (THRa1), THRA (gene 7067) (P10827 whole entry, looked up, the tested form may be a part): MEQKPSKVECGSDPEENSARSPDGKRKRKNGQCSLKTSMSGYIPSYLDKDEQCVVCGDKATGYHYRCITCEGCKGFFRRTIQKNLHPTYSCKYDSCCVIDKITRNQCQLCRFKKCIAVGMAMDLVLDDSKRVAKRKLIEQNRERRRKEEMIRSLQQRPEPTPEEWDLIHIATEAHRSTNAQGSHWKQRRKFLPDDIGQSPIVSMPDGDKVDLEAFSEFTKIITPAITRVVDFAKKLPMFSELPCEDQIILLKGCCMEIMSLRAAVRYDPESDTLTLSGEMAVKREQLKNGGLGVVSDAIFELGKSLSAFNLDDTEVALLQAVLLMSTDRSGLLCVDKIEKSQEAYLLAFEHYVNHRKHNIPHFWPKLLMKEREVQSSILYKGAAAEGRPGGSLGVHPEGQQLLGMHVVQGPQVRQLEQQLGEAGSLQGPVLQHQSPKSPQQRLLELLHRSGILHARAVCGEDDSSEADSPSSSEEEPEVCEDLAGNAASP
How it was run: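 Transcripts from GAL4-UAS-driven reporters, measured after 24 h compound exposure by RT-PCR plus capillary electrophoresis of 6-FAM-labeled fragments, were fitted for gain of signal relative to DMSO. Cells: transiently transfected HepG2 expressing NR-Gal4 chimeras.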

[4] = read-out: E-selectin (Homo sapiens) (UniProt P16581); assay: BSK_3C_Eselectin: BioMAP Diversity Plus: 3C Assay for Eselectin Biomarker Activity (AID 2283015); details: primary human endothelial cells (HUVEC); actives raise or lower the signal
How it was run: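 E-selectin ELISA readout, fitted bidirectionally relative to DMSO, taken 24 h post-dosing in HUVEC cultures of the 3C system. Overt cytotoxicity tracked with sulforhodamine B staining of parallel wells.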

[5] = read-out: Interleukin-1 alpha (IL1a), IL1A (gene 3552); assay: BSK_BE3C_IL1a: BioMAP Diversity Plus: BE3C Assay for Interleukin-1 alpha (IL1a) Biomarker Activity (AID 2283016); details: primary human bronchial epithelial cells; actives raise or lower the signal
How it was run: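 Human primary bronchial epithelial cells, 24 h chemical exposure; IL-1a quantified by ELISA, fitted bidirectionally against DMSO. Cytotoxicity assessed in parallel by SRB total-protein staining at the time of measurement.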

[6] = read-out: Monocyte Chemoattractant Protein-1 (MCP1), CCL2 (gene 6347); assay: BSK_3C_MCP1: BioMAP Diversity Plus: 3C Assay for Monocyte Chemoattractant Protein-1 (MCP1) Biomarker Activity (AID 2283017); details: primary human endothelial cells (HUVEC); actives raise or lower the signal
How it was run: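 MCP-1 was measured by ELISA 24 h after dosing in primary HUVEC 3C cultures and fitted in both directions relative to DMSO; cytotoxicity was checked by SRB total-protein staining in parallel wells.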

[7] = read-out: Monocyte Chemoattractant Protein-1 (MCP1), CCL2 (gene 6347); assay: BSK_4H_MCP1: BioMAP Diversity Plus: 4H Assay for Monocyte Chemoattractant Protein-1 (MCP1) Biomarker Activity (AID 2283018); details: primary human endothelial cells (HUVEC); actives raise or lower the signal
How it was run: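 Human umbilical vein endothelial cells (4H system) exposed to chemicals for 24 h in 96-well format. MCP-1 measured by ELISA; bidirectional fitting against DMSO, with SRB total-protein staining in parallel cultures for cytotoxicity.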

[8] = read-out: Human Leukocyte Antigen - DR isotype (HLADR), HLA-DRA (gene 3122); assay: BSK_3C_HLADR: BioMAP Diversity Plus: 3C Assay for Human Leukocyte Antigen - DR isotype (HLADR) Biomarker Activity (AID 2283019); details: primary human endothelial cells (HUVEC); actives raise or lower the signal
How it was run: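 Bidirectional fitting against DMSO was applied to the HLA-DR ELISA signal from human umbilical vein endothelial cells, 24 h post-dose. Cytotoxicity came from parallel SRB total-protein staining; 3C proliferation was counted by SRB at 48 h.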

[9] = read-out: Interleukin-8 (IL8), CXCL8 (gene 3576); assay: BSK_3C_IL8: BioMAP Diversity Plus: 3C Assay for Interleukin-8 (IL8) Biomarker Activity (AID 2283020); details: primary human endothelial cells (HUVEC); actives raise or lower the signal
How it was run: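 Primary human umbilical vein endothelial cells were dosed for 24 h. IL-8 was quantified by ELISA and fitted bidirectionally against DMSO. Cytotoxicity was assessed in parallel cultures by SRB staining at 560 nm.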

[10] = read-out: Monokine induced gamma interferon (MIG), CXCL9 (gene 4283); assay: BSK_3C_MIG: BioMAP Diversity Plus: 3C Assay for Monokine induced gamma interferon (MIG) Biomarker Activity (AID 2283021); details: primary human endothelial cells (HUVEC); actives raise or lower the signal
How it was run: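 HUVEC primary endothelial cultures dosed with chemical; MIG quantified by ELISA at 24 h. Data fitted bidirectionally against DMSO control, with parallel SRB total-protein staining for cytotoxicity.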

[11] = BSK_3C_SRB: Viability Assessment in the BioMAP Diversity Plus: 3C Assay (AID 2283023); details: primary human endothelial cells (HUVEC);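 further: fitted both ways against DMSO so a hit may be signal rise or drop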
How it was run: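 Cytotoxicity readout in parallel HUVEC 3C cultures: after 24 h compound exposure, cells fixed with 10% TCA, stained with 0.1% SRB and read at 560 nm. Gain or loss relative to DMSO fitted.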

[12] = read-out: Matrix Metallopeptidase 1 (MMP1), MMP1 (gene 4312); assay: BSK_BE3C_MMP1: BioMAP Diversity Plus: BE3C Assay for Matrix Metallopeptidase 1 (MMP1) Biomarker Activity (AID 2283024); details: primary human bronchial epithelial cells; actives raise or lower the signal
How it was run: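 Human primary bronchial epithelial cells (BE3C system) dosed for 24 h; MMP-1 quantified by ELISA. Bidirectional fit against DMSO; cytotoxicity tracked in parallel cultures by SRB total-protein staining.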

[13] = BSK_3C_Vis: BioMAP Diversity Plus: 3C Assay for Morphology Visualization (AID 2283025); details: primary human endothelial cells (HUVEC);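 further: light microscopy image of cell morphology used as background control; fitted both ways so gain or loss versus DMSO counts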
How it was run: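 Human umbilical vein endothelial cell morphology was inspected by light microscopy 24 h after chemical dosing; scored bidirectionally relative to DMSO.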

[14] = read-out: Pselectin, SELP (gene 6403); assay: BSK_4H_Pselectin: BioMAP Diversity Plus: 4H Assay for Pselectin Biomarker Activity (AID 2283026); details: primary human endothelial cells (HUVEC); actives raise or lower the signal
How it was run: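 Primary human umbilical vein endothelial cells were treated 24 h, and cell-surface P-selectin was then quantified by ELISA. Bidirectional fit versus DMSO; cytotoxicity checked in parallel cultures by SRB total-protein staining.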

[15] = BSK_BE3C_SRB: Viability Assessment in the BioMAP Diversity Plus: BE3C Assay (AID 2283028); details: primary human bronchial epithelial cells
How it was run: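 Cytotoxicity read-out: SRB (0.1%) staining of TCA-fixed (10%) human lung bronchial epithelial cells, absorbance 560 nm, 24 h post-dosing. Curves fitted both directions relative to DMSO.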

[16] = read-out: Thrombomodulin, THBD (gene 7056); assay: BSK_3C_Thrombomodulin: BioMAP Diversity Plus: 3C Assay for Thrombomodulin Biomarker Activity (AID 2283029); details: primary human endothelial cells (HUVEC); actives raise or lower the signal
How it was run: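 Human umbilical vein endothelial cells were exposed to chemicals for 24 h; cell-surface thrombomodulin quantified by ELISA, with bidirectional fitting against DMSO baseline.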

[17] = read-out: Vascular endothelial growth factor receptor 2 (Homo sapiens) (UniProt P35968); assay: BSK_4H_VEGFRII: BioMAP Diversity Plus: 4H Assay for Vascular endothelial growth factor receptor 2 (VEGFR2) Biomarker Activity (AID 2283031); details: primary human endothelial cells (HUVEC); actives raise or lower the signal;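 on AC50: cell-surface VEGFR2 protein level quantified by ELISA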
How it was run: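 Measured by ELISA after 24 h of compound treatment: VEGFR2 on primary human umbilical vein endothelial cells, fitted in both directions relative to DMSO. Parallel cultures received SRB staining (560 nm) for overt cytotoxicity.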

[18] = read-out: Human Leukocyte Antigen - DR isotype (HLADR), HLA-DRA (gene 3122); assay: BSK_BE3C_HLADR: BioMAP Diversity Plus: BE3C Assay for Human Leukocyte Antigen - DR isotype (HLADR) Biomarker Activity (AID 2283032); details: primary human bronchial epithelial cells; actives raise or lower the signal
How it was run: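 Human primary bronchial epithelial cells (BE3C system) exposed to compound for 24 hours; cell-surface HLA-DR measured by ELISA, fitted bidirectionally relative to DMSO. Total protein by SRB in parallel cultures tracked cytotoxicity.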

[19] = read-out: Vascular cell adhesion molecule 1 (VCAM1), VCAM1 (gene 7412); assay: BSK_4H_VCAM1: BioMAP Diversity Plus: 4H Assay for Vascular cell adhesion molecule 1 (VCAM1) Biomarker Activity (AID 2283033); details: primary human endothelial cells (HUVEC); actives raise or lower the signal
How it was run: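 Primary human umbilical vein endothelial cells, 4H stimulation system, treated for 24 h; cell-surface VCAM-1 quantified by ELISA. Bidirectional fitting against DMSO; cytotoxicity tracked by SRB total-protein staining in parallel cultures.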

[20] = read-out: Interferon-gamma inducible Protein 10 (IP10), CXCL10 (gene 3627); assay: BSK_BE3C_IP10: BioMAP Diversity Plus: BE3C Assay for Interferon-gamma inducible Protein 10 (IP10) Biomarker Activity (AID 2283034); details: primary human bronchial epithelial cells; actives raise or lower the signal
How it was run: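 Primary human bronchial epithelial cells, with IP-10 measured by ELISA 24 hours after chemical dosing. Bidirectional fit against DMSO; cytotoxicity checked by SRB total protein staining in parallel cultures.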

Measured: AC50

Sequence of E-selectin (Homo sapiens) (P16581 whole entry, looked up): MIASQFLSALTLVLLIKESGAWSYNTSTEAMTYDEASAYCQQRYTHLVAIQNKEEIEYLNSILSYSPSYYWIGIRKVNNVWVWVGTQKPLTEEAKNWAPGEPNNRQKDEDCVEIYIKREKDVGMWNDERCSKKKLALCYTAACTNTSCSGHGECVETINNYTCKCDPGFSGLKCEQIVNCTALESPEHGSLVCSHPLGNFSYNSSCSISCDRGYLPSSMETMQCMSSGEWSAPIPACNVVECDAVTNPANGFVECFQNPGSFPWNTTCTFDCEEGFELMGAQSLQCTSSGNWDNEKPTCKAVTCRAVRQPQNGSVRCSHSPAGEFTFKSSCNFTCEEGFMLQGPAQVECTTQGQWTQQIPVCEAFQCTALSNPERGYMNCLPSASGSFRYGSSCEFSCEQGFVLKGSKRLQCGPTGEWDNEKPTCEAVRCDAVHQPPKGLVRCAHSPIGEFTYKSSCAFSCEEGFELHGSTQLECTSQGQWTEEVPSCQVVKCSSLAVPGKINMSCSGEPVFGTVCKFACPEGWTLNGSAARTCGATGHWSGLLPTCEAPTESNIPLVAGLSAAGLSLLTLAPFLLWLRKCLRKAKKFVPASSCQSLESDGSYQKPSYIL

O=C1Nc2ccccc2C1(c1ccc(O)cc1)c1ccc(O)cc1
inactive: [1] | [2]

CNC(=S)N(C)C
inactive: [1] | [2]

O=C1OC(=O)c2cc(Oc3ccc4c(c3)C(=O)OC4=O)ccc21
inactive: [1] | [3] | [2]

O=S(=O)(O)CC(O)CCl (centres undefined)
inactive: [1] | [2]

CC[C@H]1OC(=O)[C@H](C)[C@@H](O[C@H]2C[C@@](C)(OC)[C@@H](O)[C@H](C)O2)[C@H](C)[C@@H](O[C@@H]2O[C@H](C)C[C@H](N(C)C)[C@H]2O)[C@](C)(O)C[C@@H](C)C(=NOCOCCOC)[C@H](C)[C@@H](O)[C@]1(C)O
inactive: [1] | [2]

FC(F)=C(F)OC(F)(F)C(F)(F)C(F)(F)F
inactive: [1] | [2]

CCCCCCCCCCOS(=O)(=O)O
inactive: [1] | [2]

O=[N+]([O-])C1(Br)COCOC1
inactive: [1] | [2]

CCCCC(CC)COC(=O)c1ccccc1O (centres undefined)
inactive: [1] | [5] | [10] | [2] | [12] | [15] | [16] | [18] | [20]
active: [4] 10 µM | [6] 15.9 µM | [7] 16.2 µM | [8] 18.1 µM | [9] 10 µM | [11] 15.7 µM | [13] 19.9 µM | [14] 16.2 µM | [17] 18.8 µM | [19] 14.9 µM

C=C(C)[C@@H]1CCC2=CCC[C@@H](C)[C@]2(C)C1
active: [1] 47.6 µM
inactive: [2]

COCc1c(C(C)C)nc(C(C)C)c(/C=C/[C@@H](O)C[C@@H](O)CC(=O)O)c1-c1ccc(F)cc1
active: [6] 4.73 µM | [7] 0.00777 µM | [8] 0.106 µM | [9] 0.0685 µM | [11] 0.0434 µM | [13] 0.00941 µM
not listed: [3] | [4] | [14] | [15]
inactive: all other assays above
